# Screening results from PubChem BioAssay.
# Hits are enriched below; roughly 4% of the tested compounds scored in any of these assays.
# TIM10 inh: growth inhibitors of isogenic TIM10 control yeast, primary screen, counter-screen for tim10-1 yeast inhibitor project, luminescence, uHTS; S. cerevisiae TIM10 strain growth, BacTiter-Glo luminescence, 24 h; inhibition, % at 10 µM; 330,000 tested, 1.4% active; AID 463195, 2010;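 active = inhibition of 40% or more at the single tested concentration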;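 also: wild-type TIM10 isogenic control strain grown at permissive 25 °C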
# NALP1 yeast inh: NALP1 inflammasome inhibitors in reconstituted yeast, colorimetric, S. cerevisiae, triplicate retest | S. cerevisiae NALP1/ASC/caspase-1 growth, X-gal OD620, 72 h | 280,000 tested, 0.61% active | inhibition, % at 10 µM; in the data active = inhibition mostly above about 24%, no sharp cut-off; inactive = mostly below about 32%
# NALP3 yeast inh: NALP3 inflammasome inhibitors in reconstituted yeast, primary screen, luminescence, uHTS | Yeast reconstituted NLRP3/ASC/caspase-1, beta-gal luminescence, 24 h | inhibition, % at 10 µM | 330,000 tested, 0.39% active | AID 2825, 2010;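 active = inhibition of 50% or more; inactive = inhibition below 50%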;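 also: plate controls were induced DMSO wells for no effect and uninduced yeast grown without galactose for full effect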
# tim23-1 inh: growth inhibitors of tim23-1 mutant yeast, primary screen, luminescence, uHTS | S. cerevisiae tim23-1 growth, BacTiter-Glo luminescence, 24 h | inhibition, % at 20 µM | 330,000 tested, 1.3% active;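 active = growth inhibition of the mutant yeast at or above 50%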;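 also: temperature-sensitive mutant grown at 25 °C; plate controls were DMSO-treated mutant yeast for no effect and medium wells lacking yeast for full effect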
# tim10-1 inh: growth inhibitors of tim10-1 mutant yeast, primary screen, luminescence, uHTS; 330,000 tested, 2.2% active; S. cerevisiae tim10-1 ts strain growth, BacTiter-Glo, 24 h; AID 463190, 2010; inhibition, % at 20 µM;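 active = inhibition of at least 40%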;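 also: mutant grown at 25 °C; 0% = DMSO wells with yeast and 100% = wells holding no yeast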
# tim10 confirm: growth inhibitors of wild-type TIM10 yeast, confirmation, counter-screen for tim10-1 synthetic lethality project, single concentration, luminescence, S. cerevisiae; shares compounds with TIM10 inh; S. cerevisiae tim10 strain growth, BacTiter-Glo luminescence, 24 h; inhibition, % at 10 µM; 4,600 tested, 63% active; AID 463215, 2010;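 active = inhibition of yeast growth at or above a set limit in either of two replicates at 10 µM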;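 also: this counterscreen used the strain with wild-type TIM10; 0% = yeast with DMSO and 100% = medium wells lacking yeast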
# tim23-1 conf: tim23-1 mutant yeast growth inhibitors, confirmation, luminescence, single concentration | shares compounds with tim23-1 inh | S. cerevisiae tim23-1 growth, BacTiter-Glo luminescence, 24 h | inhibition, % at 20 µM | 4,400 tested, 83% active;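 active = inhibition above about 39% in either of two replicate wells at 20 µM, limit read from the data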;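 also: temperature-sensitive tim23-1 mutant grown at 25 °C; 0% = DMSO wells with yeast and 100% = medium wells without yeast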
# * marks the source's active call; other numbers are inactive results; . = not tested or not shown.
SMILES,TIM10 inh,NALP1 yeast inh,NALP3 yeast inh,tim23-1 inh,tim10-1 inh,tim10 confirm,tim23-1 conf
O=C(CN1CCSCC1)N1CCc2[nH]c3ccc(Br)cc3c2C1,.,39,.,.,.,.,.
CCc1oc2ccccc2c1C(=O)CCN1CCCCC1,57*,50*,34,52*,33,41*,-121
OC1CCN(C(=S)Nc2ccc(Oc3ccccc3)cc2)CC1,11,5,11,-6,11,.,.
O=C(Nc1ccc(Oc2cccc3ccccc23)cc1)c1ccco1,40*,-8,46,58*,13,25,77*
COC(=O)C1=C(C)NC(=S)NC1c1ccc(-c2ccccc2C(=O)OC)o1 (centres undefined),6,-18,11,16,23,.,.
CCOC(=O)c1c(N)sc(C(=O)Nc2ccccc2)c1C,41*,-5,45,55*,-8,31,68*
Cc1ccc(S(=O)(=O)NCC(=O)NCC(=O)OCC(=O)N2CC(=O)Nc3ccccc32)cc1C,5,8,14,5,12,.,.
O=C(Nc1ccc(OC(F)(F)F)cc1)N1CCN(c2ccnc3cc(Cl)ccc23)CC1,46*,.,8,74*,35,28,67*
N/C(Cc1cccc2ccccc12)=N\OC(=O)c1cccs1,61*,18,-15,63*,32,78*,72*
CCOc1ccc(/C=N/NC(=S)Nc2c(C)cccc2C)cc1,52*,29,27,31,36,4,.
CCn1cc(C2C(C(=O)Nc3cc(C)ccn3)=C(C)NC3=C2C(=O)CC(C)(C)C3)c(C)n1 (centres undefined),2,21,10,10,8,.,.
Oc1ccc(C2C[C@H]3CC[C@@H]2C3)cc1O (some centres undefined),26,27,2,52*,17,.,25
CN(C(=O)COC(=O)c1cc2ccccc2cc1O)c1ccccc1,40*,.,27,62*,25,47*,48*
Cn1c(C(=O)Nc2ccc3c(c2)OCCO3)cc2sccc21,56*,16,28,56*,18,19,44*
CCCCNC(=S)N/N=C/c1ccccc1F,47*,20,24,51*,35,-10,40*
Cc1ccc(S(=O)(=O)N(Cc2ccccc2)c2ccccc2C(=O)Nc2ccccc2C(=O)NCc2ccco2)cc1,11,21,0,32,26,.,.
O=C(COC(=O)Cc1ccc(Cl)cc1)NC1CCCC1,-6,.,12,-10,-25,.,.
COc1ccccc1NC(=O)COn1nnc2ccc(S(=O)(=O)N3CCOCC3)cc21,2,-5,7,15,11,.,.
Cc1ccc(-n2c(-c3ccc(Cl)cc3)n[nH]c2=S)c(C)c1,47*,-12,1,55*,24,49*,42*
CC1CCN(CCCCOc2ccc(Br)cc2)CC1,5,12,17,3,-29,.,.
Cc1cccc(NC(=O)C2C(c3ccccc3)C2(Cl)Cl)c1 (centres undefined),46*,9,38,52*,11,33*,51*
Cc1ccc2c(c1)C(=O)C(=O)N2Cc1ccc(C(F)(F)F)cc1,41*,.,1,82*,30,58*,32*
CCOC(=O)/C(=C\c1ccc(OC)c(OC)c1)C(=O)c1cccnc1,50*,4,27,59*,35,48*,56*
Cc1ccc(C(=O)Nc2cccc(Oc3ccccc3)c2)o1,50*,0,22,58*,20,56*,77*
Oc1ccc(CN2CCN(Cc3ccccc3)CC2)c2cccnc12,17,.,-12,-40,21,.,.
SMILES,TIM10 inh,NALP1 yeast inh,NALP3 yeast inh,tim23-1 inh,tim10-1 inh,tim10 confirm,tim23-1 conf
O=C(NCc1nc2ccccc2[nH]1)c1cccc(S(=O)(=O)N2CCCC2)c1,6,2,-5,10,4,.,.
COc1ccc(-c2nc(C)ncc2-c2ccc(Cl)cc2)c(O)c1,0,6,9,22,27,.,.
O=c1c(Cc2ccc(F)cc2)c(O)ccn1Cc1cccc(Cl)c1,-2,26,9,-2,-14,.,.
O=c1[nH]c(SCc2cccc(Cl)c2)nc2[nH]ncc12,15,10,18,7,21,.,.
CCCCn1c(N)c(N(Cc2ccccc2OC)C(=O)c2cc(CC)c(C)s2)c(=O)[nH]c1=O,8,.,16,21,24,.,.
CN1/C(=C\C(=O)CSc2cccc[n+]2[O-])C(C)(C)c2ccccc21,41*,-2,2,65*,32,-6,78*
COc1ccccc1-n1cnc2cc(NC(=O)c3ccco3)ccc21,44*,-2,34,56*,27,37*,68*
Cc1nnc(Sc2nc3ccccc3o2)c2ccccc12,30,19,40,31,39,.,.
NC(=O)c1cccnc1Nc1ccccc1Cl,28,-118,20,19,-3,.,.
Cc1ccc(CN2CCN(/N=C/C=C/c3ccccc3[N+](=O)[O-])CC2)cc1,14,1,22,-17,30,.,.
COc1ccc(-c2nc(C#N)c(N3CCc4ccccc4C3)o2)cc1OC,13,9,19,31,21,.,.
Cc1cccc(/C=N\NC(=O)c2ccccc2-n2cccc2)c1,31,15,20,38,32,.,.
Cc1ccnc(Cc2ccccc2)n1,0,15,12,17,19,.,.
Cc1[nH]c(C(=O)O)c(C#N)c1C(=O)c1ccccc1,6,4,4,5,8,.,.
Cc1ccc(-c2cc(-c3ccccc3Cl)[nH]n2)c(O)c1,51*,15,25,65*,25,65*,9
C/C=C(\C)C(=O)OC1c2c(ccc3ccc(=O)oc23)OC(C)(C)C1OC(C)=O (centres undefined),48*,1,10,43,29,29*,.
Cc1ccc2nc(NC(=O)COC(=O)c3ccccn3)sc2c1,43*,25,-11,59*,19,26,70*
C/C(=N\NC(=S)NCCc1ccccc1)c1cccs1,41*,31,29,51*,39,-12,46*
CC12CC3CC(C)(C1)CC(C(=O)NC(=S)N1CCCCC1)(C3)C2,41*,9,25,51*,25,14,32
